The list is not random: actives were taken first. Their share in the collection is about 0.54%.
ERG Ets-DNA blk – blocks human ERG Ets domain binding to DNA; Potency, µM (highest dose often 76.9 µM), actives largely listed as inhibitors; P11308; hit rate 0.028% among 370,000; AID 624246; fluorescence polarization, His-ERG Ets domain / labelled DNA; active = well fitted inhibition curve with a large enough effect in the polarisation, with a control signal flat; inconclusive = small, poorly fitted or top-dose-only effect, or effect the other way, or a change in a side signal; inactive = no such curve, though single readings can be large or run the other way; the % refers to the polarisation;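 note: polarization taken with two DNA probes labelled with fluorescein and Texas red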
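His-tagged ERG Ets domain (1 uM in the protein solution; 300mM KCl, 50mM Tris-HCl, 1mM EDTA, 1mM DTT, pH 7.5) received compound, then a probe mix of 5 nM fluorescein-DNA and 100nM Texas-615-DNA. Fluorescence polarization was read for both dyes.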
EPAC1 antag – antagonists of human EPAC1. O95398. EPAC1 GEF assay, Rap1b-BODIPY-GDP exchange fluorescence. Potency, µM (top dose mostly 115 µM), hits mostly inhibitors. hit rate 0.14% among 360,000. AID 720709; note: nearly all actives have a fitted effect of over 50% in size
EPAC2 ag – agonists of human EPAC2 (RAPGEF4). Potency, µM (titrated, usually from 154 µM), actives largely listed as activators. hit rate 0.079% among 360,000. EPAC2 activation, biochemical qHTS; response scale: 100% = 6.5 mM cAMP response; note: nearly all actives have a fitted effect of over 50% in size
Target sequence (Q8WZA2 whole entry, looked up): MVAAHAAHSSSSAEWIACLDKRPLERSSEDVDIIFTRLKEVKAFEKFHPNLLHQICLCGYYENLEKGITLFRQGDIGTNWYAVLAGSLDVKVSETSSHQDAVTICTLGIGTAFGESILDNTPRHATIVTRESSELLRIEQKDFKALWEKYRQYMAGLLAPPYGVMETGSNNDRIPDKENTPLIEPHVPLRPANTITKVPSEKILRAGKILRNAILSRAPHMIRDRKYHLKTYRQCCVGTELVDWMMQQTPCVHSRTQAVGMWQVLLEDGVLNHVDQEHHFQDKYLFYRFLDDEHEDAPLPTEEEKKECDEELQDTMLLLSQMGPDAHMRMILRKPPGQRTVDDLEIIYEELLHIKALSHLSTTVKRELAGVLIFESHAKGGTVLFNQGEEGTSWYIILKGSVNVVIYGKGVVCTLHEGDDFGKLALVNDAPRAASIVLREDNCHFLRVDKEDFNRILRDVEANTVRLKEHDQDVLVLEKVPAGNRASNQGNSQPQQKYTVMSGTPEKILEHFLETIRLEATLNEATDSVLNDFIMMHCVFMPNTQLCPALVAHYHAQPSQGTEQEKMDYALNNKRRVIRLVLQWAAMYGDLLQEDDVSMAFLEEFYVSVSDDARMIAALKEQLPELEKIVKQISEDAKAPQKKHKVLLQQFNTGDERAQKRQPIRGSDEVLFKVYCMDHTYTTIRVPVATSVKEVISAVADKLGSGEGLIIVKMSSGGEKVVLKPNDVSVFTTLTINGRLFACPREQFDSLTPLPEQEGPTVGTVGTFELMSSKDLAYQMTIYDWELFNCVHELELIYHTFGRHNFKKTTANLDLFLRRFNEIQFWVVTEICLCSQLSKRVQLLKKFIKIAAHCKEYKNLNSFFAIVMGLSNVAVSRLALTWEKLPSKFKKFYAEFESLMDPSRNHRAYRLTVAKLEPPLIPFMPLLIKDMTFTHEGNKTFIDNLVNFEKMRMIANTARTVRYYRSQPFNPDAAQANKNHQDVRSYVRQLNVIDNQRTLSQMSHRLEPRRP
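Fluorescence exchange assay: 100 nM EPAC2 with 250 nM RAP1B-BODIPY-GDP and 50 uM GDP; compounds tested as a concentration-titration series (qHTS). Loss of Rap1-bound BODIPY-GDP fluorescence read at 480/540 nm; data normalized to 6.5 mM cAMP.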
EPAC1 ag – activates human EPAC1 exchange factor | hit rate 0.073% among 360,000 | O95398 | AID 720707 | Potency, µM (top dose mostly 154 µM), actives largely listed as activators | EPAC1 agonist qHTS, biochemical assay; response scale: 100% = response to 6.5 mM cAMP; note: nearly all actives have a fitted effect of over 60% in size
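Normalized to 6.5 mM cAMP, activity reflects EPAC1-catalysed release of BODIPY-GDP from Rap1B, followed kinetically over 30 min at 480 nm excitation, 540 nm emission. Reaction contained 100 nM EPAC1, 250 nM Rap1B-BODIPY-GDP, 50 uM GDP.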
EPAC2 antagonist – blocks human EPAC2 exchange factor. Q8WZA2. EPAC2 GEF exchange of Rap1B-BODIPY-GDP, fluorescence. Potency, µM (titrated, usually from 114 µM), actives largely listed as inhibitors. hit rate 0.18% among 360,000. AID 720708; note: nearly all actives have a fitted effect of over 45% in size
TDP1 block – inhibitors of human tyrosyl-DNA phosphodiesterase TDP1. Potency, µM (highest dose often 130 µM), most hits filed as inhibitors. hit rate 0.28% among 350,000. AID 485290. recombinant TDP1, AlphaScreen DNA substrate cleavage. Q9NUW8; note: nearly all actives have a fitted effect of over 40% in size
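AlphaScreen read-out: signal falls as enzyme removes the 3' tyrosine-FITC from a 5'-biotinylated DNA oligo (15 nM, 5 min, RT). Enzyme was E. coli-made recombinant Tdp1 at 1 nM, exposed to compound for 15 min beforehand; beads 10 ug/ml, 10 min.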
Hits are given with their value; ! = not active in a repeat; [ ] = remark or other dose. Unless noted, calls come from the whole dose curve; as a rule, active = well fitted curve in the direction sought with a large enough effect; inconclusive = small, poorly fitted or top-dose-only effect, or another doubt; inactive = no such curve, though single readings can be large; an effect the other way counts as inactive or inconclusive.

Screening O=C(OCC#CCSc1nnc(-c2ccccc2)o1)c1ccc(F)cc1 returned TDP1 block inactive.
O=S(=O)(c1ccc2c(c1)OCCO2)N1CCN(S(=O)(=O)c2ccc(F)cc2F)CC1 was read as TDP1 block inactive.
O=S(=O)(c1ccc(Cl)cc1)N1CCN(c2nc(Nc3cc(Cl)ccc3O)nc3ccccc23)CC1 was read as TDP1 block inactive.
COc1cc(F)c(S(=O)(=O)N2CCCN(S(=O)(=O)c3cccc(NC(C)=O)c3)CC2)c(F)c1 was read as TDP1 block inactive.
CC1CC(C)CN(c2oc(-c3ccc(OCc4ccccc4Cl)cc3)nc2C#N)C1 (configuration not stated) was read as TDP1 block inactive.
C=CCn1c(SCC#N)nc2cc(Cl)ccc2c1=O was read as TDP1 block inactive.
For COc1cc2c(cc1OC)C(=O)C(Br)CC2 (configuration not stated) the results were EPAC1 antag 44.7µM, EPAC2 ag inactive, EPAC1 ag inactive and EPAC2 antagonist 28.2µM.
For CCCCCOc1ccc(/C=c2\sc3nc(=O)c(-c4ccccc4)nn3c2=O)cc1OC the results were ERG Ets-DNA blk inactive, EPAC1 antag inactive, EPAC2 ag inactive, EPAC1 ag inactive, EPAC2 antagonist inactive and TDP1 block inactive.
Cc1ccc(SCc2cc(=O)c3c(=O)n(-c4ccccc4)[nH]c3[nH]2)cc1 was read as ERG Ets-DNA blk inactive, EPAC1 antag 79.4µM, EPAC2 ag inactive, EPAC1 ag inactive, EPAC2 antagonist inactive and TDP1 block inactive.
For Nc1ccc(S(=O)(=O)N2CCCN(S(=O)(=O)c3ccc4c(c3)OCCO4)CC2)cc1 the results were TDP1 block inactive.
For O=S(=O)(O)c1cc(Cl)cc(N=Nc2ccc(O)cc2O)c1O the results were EPAC1 antag inactive, EPAC2 ag inactive, EPAC1 ag inactive and EPAC2 antagonist inconclusive.
Screening Cn1c(=O)c(C#N)c(-c2ccc(F)cc2)c2cc(C(=O)c3cc(Cl)cc(Cl)c3O)cnc21 returned ERG Ets-DNA blk inactive, EPAC1 antag inconclusive, EPAC2 ag inactive, EPAC1 ag inactive and EPAC2 antagonist 50µM.
O=C(O)c1ccc(-c2ccc(/C=C3\NC(=O)N(Cc4ccc(Cl)cc4)C3=O)o2)cc1 was read as ERG Ets-DNA blk inactive, EPAC1 antag inactive, EPAC2 ag inactive, EPAC1 ag inactive, EPAC2 antagonist inactive and TDP1 block 13µM.
For Cc1ccc(S(=O)(=O)Nc2ccc3cc([N+](=O)[O-])ccc3c2[N+](=O)[O-])cc1 the results were ERG Ets-DNA blk inactive, EPAC1 antag 79µM, EPAC2 ag inactive, EPAC1 ag inactive and EPAC2 antagonist 50µM.
Screening O=C1CCc2cc(S(=O)(=O)Nc3cccc(F)c3)ccc2N1 returned TDP1 block inactive.
O=c1[nH][nH]c2c(N=Cc3ccccc3O)ccc(F)c12 was read as ERG Ets-DNA blk inconclusive, EPAC1 antag 40µM, EPAC2 ag inactive, EPAC1 ag inactive, EPAC2 antagonist inactive and TDP1 block inactive.
`Cc1cc(/C=C2\C(=N)N3N=C(c4ccco4)SC3=NC2=O)c(C)n1Cc1ccccc1` gave ERG Ets-DNA blk inactive, EPAC1 antag inconclusive, EPAC2 ag inactive, EPAC1 ag inactive, EPAC2 antagonist inactive and TDP1 block inactive.
For COc1ccc(OCCOc2ccc(/C=C3\C(=N)N4N=C(C)SC4=NC3=O)cc2)cc1 the results were ERG Ets-DNA blk inactive, EPAC1 antag inactive, EPAC2 ag inactive, EPAC1 ag inactive, EPAC2 antagonist inactive and TDP1 block 35.5µM.
`O=C(O)c1cccc(-n2cccc2/C=C2\SC(=O)N(Cc3ccccc3F)C2=O)c1` gave ERG Ets-DNA blk inactive, EPAC1 antag inactive, EPAC2 ag inactive, EPAC1 ag inactive, EPAC2 antagonist inactive and TDP1 block 8.9µM.
Screening CCN(CC)c1ccc(/C=C(\C#N)C(=O)c2ccc(Br)cc2)cc1 returned ERG Ets-DNA blk inconclusive, EPAC1 antag inactive, EPAC2 ag 100µM, EPAC1 ag 112µM, EPAC2 antagonist inactive and TDP1 block inactive.
CCc1ccccc1NC(=O)CNC(=O)c1ccc(OCc2cn3ccccc3n2)cc1 was read as ERG Ets-DNA blk inactive, EPAC1 antag inactive, EPAC2 ag inactive, EPAC1 ag inactive, EPAC2 antagonist inactive and TDP1 block 28.2µM.
`CN(Cc1ccc(F)cc1)C(=O)c1cccc(OCc2ccccc2)c1` gave ERG Ets-DNA blk inactive, EPAC1 antag inactive, EPAC2 ag inactive, EPAC1 ag inactive and EPAC2 antagonist 50µM.
`Cc1ccc(NS(=O)(=O)c2cc(Br)cnc2N)c(Cl)c1` gave ERG Ets-DNA blk inconclusive, EPAC1 antag inactive, EPAC2 ag inactive, EPAC1 ag inactive, EPAC2 antagonist inactive and TDP1 block inactive.
`O=C(Nc1ccc(-n2nncc2-c2ccco2)cc1)c1cc2ccccc2oc1=O` gave ERG Ets-DNA blk inactive, EPAC1 antag inconclusive, EPAC2 ag inactive, EPAC1 ag inactive, EPAC2 antagonist inactive and TDP1 block 40µM.
COc1cc(F)c(S(=O)(=O)N2CCN(S(=O)(=O)c3ccc(N)cc3)CC2)c(F)c1 was read as TDP1 block inactive.
COc1ccc(Cn2ncc3c4sc(C)cc4n(C)c3c2=O)cc1F was read as TDP1 block inactive.
Screening Cc1nc2[nH]c(=S)n(C)c(=O)c2nc1C returned EPAC1 antag inactive, EPAC2 ag inactive, EPAC1 ag inactive, EPAC2 antagonist inactive and TDP1 block inactive.
Screening O=[N+]([O-])c1ccc(/C=N/Nc2ncc(Br)cn2)cc1 returned ERG Ets-DNA blk inactive, EPAC1 antag inactive, EPAC2 ag inactive, EPAC1 ag inactive, EPAC2 antagonist inactive and TDP1 block 50.1µM.
`Cc1ccc(-n2ncc3c2CC(C)(C)CC3NC(=O)CCc2ccncc2)cc1` (configuration not stated) gave ERG Ets-DNA blk inactive, EPAC1 antag inactive, EPAC2 ag inactive, EPAC1 ag inactive, EPAC2 antagonist inactive and TDP1 block 22.4µM.

Screening data: PubChem BioAssay, National Center for Advancing Translational Sciences (NCATS)
